Holding throughout (assay): NCI-60 one-dose screen, 48 h (100 = growth as untreated, 0 = no growth, -100 = all killed)
In one test the test system is NCI-H226 lung. The settings on record: 10 µM.
Another test concerns NCI-H322M lung. The settings on record: 10 µM unless noted.
In the next test the test system is HOP-62 NSCLC. The settings on record: 10 µM unless noted.
The subject of the next test is NCI-H460 lung. The settings on record: 10 µM unless noted.
The subject of the next test is HOP-92 NSCLC. The settings on record: 10 µM unless noted.
A further test relates to NCI-H522 lung. Conditions: 10 µM.
Another test concerns A549/ATCC NSCLC. The settings on record: 10 µM unless noted.
For a further test, the system named is 786-0 renal. The settings on record: 10 µM unless noted.
A further test concerns COLO 205 colon. Conditions: 10 µM unless noted.

This is part of a sample that, as a whole, favours compounds with a hit. Of some 83,000 tested, about 20% had one in any assay.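 Compound tested at a single concentration for 48 hours in 96-well plates; a percent growth value below 10 was scored as active.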 Unmarked numbers belong to inactive results. The source made the active and inactive calls.

With `O=C(O)C[C@H](O)C[C@H](O)/C=C/c1c(C2CC2)nc2ccccc2c1-c1ccc(F)cc1`, the growth in the test on NCI-H226 lung is 65.6%; in the test on NCI-H322M lung, 58.1%; with HOP-62 NSCLC, 84.9%; with NCI-H460 lung it was 94.4%; in the test on HOP-92 NSCLC it was -12% (active); in the test with NCI-H522 lung, 53.7%. Further, the growth with A549/ATCC NSCLC is 105%; in the test with 786-0 renal, 91.9%; with COLO 205 colon it was 102%.

Turning to `COc1ccc(/C=C2\CN(Cc3cn(CCCNc4ccnc5cc(Cl)ccc45)nn3)C/C(=C\c3ccc(OC)cc3)C2=O)cc1`, the growth in the test with NCI-H226 lung is 96.7%; with NCI-H322M lung it was 80.1%; in the test on HOP-62 NSCLC, 63.6%; with NCI-H460 lung it was 86.3%; in the test with HOP-92 NSCLC it was 53.8%; in the test with NCI-H522 lung it was 87.9%. Besides, the growth in the test with A549/ATCC NSCLC is 65.7%; in the test with 786-0 renal, 76.3%; with COLO 205 colon, 81.6%.

`COc1cc(C(=O)/C=C/c2c(-c3cccs3)nc3sccn23)cc(OC)c1OC`: the growth is 26.2% with NCI-H226 lung; 8.06% (active) in the test with NCI-H322M lung; 0.498% (active) with HOP-62 NSCLC; -27.9% (active) with NCI-H460 lung; -5.38% (active) with HOP-92 NSCLC; -13% (active) in the test with NCI-H522 lung. Moreover, the growth in the test with A549/ATCC NSCLC was -3.26% (active); with 786-0 renal, -13.9% (active); with COLO 205 colon, -49.7% (active).

For `COC(=O)c1cc(-c2ccc(C)cc2)n(C(=O)CSc2nc3sc(C(N)=O)c(C)c3c(=O)n2Cc2ccccc2)n1`, the growth in the test with NCI-H226 lung was 103%; in the test on NCI-H322M lung it was 129%; in the test with HOP-62 NSCLC it was 98.6%; in the test with NCI-H460 lung, 103%; with HOP-92 NSCLC, 92.5%; in the test with NCI-H522 lung, 95%. The results for the growth in the test with A549/ATCC NSCLC, in the test with 786-0 renal and with COLO 205 colon were 107%, 102% and 93.5%, respectively.

Turning to `Cc1ccc(C)c2c1sc1nc3nc4sc5ccccc5n4c(=N)c3c(=O)n12`, the growth is 115% with NCI-H226 lung; 120% in the test on NCI-H322M lung; 97.3% with HOP-62 NSCLC; 95.5% in the test on NCI-H460 lung; 72.3% with HOP-92 NSCLC; 116% in the test on NCI-H522 lung. The growth in the test with A549/ATCC NSCLC is 111%; in the test on 786-0 renal it was 100%; with COLO 205 colon, 109%.

In the case of `C=CC(=O)N1CC2(CCC(n3nc(-c4ccc(Oc5ccccc5)cc4)c4c(N)ncnc43)CC2)C1`, the growth is -77.7% (active) in the test on NCI-H226 lung; 0.179% (active) in the test with NCI-H322M lung; -2.62% (active) with HOP-62 NSCLC; -76.8% (active) in the test on NCI-H460 lung; -66.4% (active) with HOP-92 NSCLC; -78.7% (active) with A549/ATCC NSCLC. Further, the growth with 786-0 renal is -87.7% (active); in the test with COLO 205 colon, -11.6% (active).

For the compound `NC(=O)c1cc(I)ccc1NC(=O)COc1ccccc1`, the growth was 64.2% in the test on NCI-H226 lung; 48.3% in the test on NCI-H322M lung; 21.7% in the test on HOP-62 NSCLC; 6.3% (active) in the test on NCI-H460 lung; 0.734% (active) in the test on NCI-H522 lung; 18.3% in the test on A549/ATCC NSCLC. Further, the growth in the test on 786-0 renal was 33.7%; with COLO 205 colon, 12.2%.

With `COc1cccc(C2C3=C(COC3=O)N(CCO)c3cc4c(cc32)OCO4)c1` (centres undefined), the growth was 51.6% with NCI-H226 lung; 48.9% with NCI-H322M lung; 30.4% with HOP-62 NSCLC; 12.3% in the test with NCI-H460 lung; 65.7% in the test on HOP-92 NSCLC; -39.4% (active) in the test on NCI-H522 lung. Also, the growth with A549/ATCC NSCLC is 25.9%; in the test with 786-0 renal it was 18.5%; in the test with COLO 205 colon, -27.1% (active).

For `C[C@@H](Oc1cc(-c2cnn(C3CC4(CNC4)C3)c2)cnc1N)c1c(Cl)ccc(F)c1Cl`, the growth was 65.9% with NCI-H226 lung; 72.1% in the test with NCI-H322M lung; 49.9% in the test with HOP-62 NSCLC; 15.9% in the test with NCI-H460 lung; 0.0528% (active) in the test on HOP-92 NSCLC; 69.1% with NCI-H522 lung. The results for the growth with A549/ATCC NSCLC, in the test on 786-0 renal and with COLO 205 colon were 19.6%, 53% and 5.17% (active), respectively.

In the case of `CN1CCn2c(c(Sc3ccc(C(=O)NO)cc3)c3ccccc32)C1=O`, the growth in the test with NCI-H226 lung was -8.32% (active); with NCI-H322M lung it was 53%; in the test on HOP-62 NSCLC, 21.3%; in the test on NCI-H460 lung, 20.4%; in the test with NCI-H522 lung it was -97.3% (active); in the test with A549/ATCC NSCLC, 62%. For the same compound, the growth was 39.8% in the test with 786-0 renal and 1.64% (active) in the test on COLO 205 colon.

For the compound `O=S(=O)(OCCO)c1ccccc1`, the growth was 98.1% with NCI-H226 lung; 103% with NCI-H322M lung; 126% in the test with HOP-62 NSCLC; 113% in the test on NCI-H460 lung; 101% with HOP-92 NSCLC; 95.5% with NCI-H522 lung. The growth is 97.2% in the test with A549/ATCC NSCLC, 108% with 786-0 renal and 118% in the test with COLO 205 colon.

Regarding `Cc1nn(CC(=O)O)c2c1C(=O)CC(C)(C)C2`, the growth with NCI-H226 lung was 93.6%; in the test on NCI-H322M lung, 115%; with HOP-62 NSCLC, 91.1%; in the test on NCI-H460 lung, 107%; in the test on HOP-92 NSCLC it was 95.5%; in the test on NCI-H522 lung, 96.7%. Also, the results for the growth in the test on A549/ATCC NSCLC, in the test with 786-0 renal and in the test on COLO 205 colon were 102%, 89.8% and 117%, respectively.

With `Cn1c2ccccc2c2nn(Cc3ccccc3)c(=O)nc21`, the growth with NCI-H226 lung was 86.6%; with NCI-H322M lung, 113%; with HOP-62 NSCLC, 94.2%; in the test with NCI-H460 lung it was 102%; in the test on NCI-H522 lung, 103%; in the test on A549/ATCC NSCLC, 105%. For the same compound, the growth is 108% in the test on 786-0 renal and 119% in the test on COLO 205 colon.

As to `CCC(C)[C@H]1O[C@]2(CC[C@@H]1C)C[C@@H]1C[C@@H](C/C=C(\C)[C@@H](OC3C[C@H](OC)C(O[C@H]4C[C@H](OC)[C@@H](O)[C@H](C)O4)[C@H](C)O3)[C@@H](C)/C=C/C=C3\CO[C@@H]4[C@H](O)C(C)=C[C@@H](C(=O)O1)[C@]34O)O2` (some centres undefined), the growth in the test with NCI-H226 lung was 6.79% (active); in the test with NCI-H322M lung, 52.7%; in the test on HOP-62 NSCLC it was 29.5%; in the test on NCI-H460 lung it was 3.02% (active); in the test with NCI-H522 lung it was 17.2%; in the test with A549/ATCC NSCLC, 21.3%. Besides, the growth in the test on 786-0 renal is -79.7% (active); with COLO 205 colon, -41.6% (active).

As to `COc1cc(NC(=O)COc2ccccc2)c(C(N)=O)cc1OC`, the growth was 76.5% in the test with NCI-H226 lung; 40.1% with NCI-H322M lung; 30.5% in the test with HOP-62 NSCLC; 7.91% (active) in the test on NCI-H460 lung; -9.94% (active) with NCI-H522 lung; 20.5% with A549/ATCC NSCLC. Also, the growth with 786-0 renal is 44.4%; in the test with COLO 205 colon, 8.28% (active).

For the origin of these results see PubChem BioAssay (NCI).
